# In PubChem BioAssay AID1379 (National Center for Advancing Translational Sciences (NCATS), 2008):
# Among all 200,000 compounds or so, about 560 (0.28%) were called active. The full list was thinned out, with actives kept by preference. Values without a mark were called inactive. Calls come from the whole dose curve; as a rule, active = well fitted inhibition curve with a large enough effect; inconclusive = small, poorly fitted or top-dose-only effect; inactive = flat fitted curve, though single readings scatter.
# Molecular target: Luciferin 4-monooxygenase (Photuris pensylvanica) (UniProt Q27757)
# Assay: Counterscreen for Luciferase (Kinase-Glo TM) Inhibition; note: nearly all actives have a fitted effect of over 60% in size
# Details: ATP luminescence, 8 min; series mostly up to 38.3 µM; activity change, negative = inhibition: at the top concentration
# Experimental: NCGC Assay Overview: NIH Molecular Libraries Screening Centers Network [MLSCN] NIH Chemical Genomics Center [NCGC] MLSCN Grant: None Luciferase (Kinase-Glo, Promega Corporation) was assayed for its ability to generate light using ATP and luciferin as substrates. The ATP concentration in the assay (10 uM) was within the linear range of enzyme activity for the assay conditions used.
# NCGC Assay Protocol Summary: Four uL of substrate mix (final concentration, 50 mM imidazole pH 7.2, 50 mM KCl, 7 mM MgCl2, 10 uM ATP, 0.01% Tween 20, 0.05% BSA) was dispensed into white 1536 well plates. Twenty-three nL of compound was delivered by a pin tool and 2 uL of luciferase detection mix (Kinase-Glo, Promega)) was added. Following 8-minute incubation at ambient temperature, luminescence was measured by a ViewLux (Perkin Elmer) at 5 seconds exposure/plate.
# % is set by controls: 0 for no effect and ±100 for the full control effect; potency is the fitted concentration of half-maximal effect.
SMILES,"activity change, negative = inhibition",Potency
CC(C)C1=CC2=CC[C@H]3[C@](C)(C(=O)O)CCC[C@]3(C)C2CC1 (stereo not given in full),-0.415%,
NC1CCN(O)C1=O (stereo not given),0.152%,
COc1ccc(-c2nc3c(c4c2C[C@H](c2ccccc2)OC4)CN(C(=O)C2CC2)CC3)c(C)c1,-7.98% [at 7.66 µM],
O=C(C[n+]1ccccc1)N/N=C/c1ccc(O)cc1,0.75%,
COC(=O)c1ccc(NCC(=O)c2ccccc2)cc1,,10 µM (active)
CCCCC/C=C\C/C=C\CCCCCCCCCC(=O)NCC(=O)O,-0.368%,
C[C@@H]1C(c2ccc(F)cc2)=NN(c2ccc(Br)cc2)[C@H]1C(=O)N1CCOC1=O,0.81% [at 39.9 µM],
CCCCCCCC/C=C\CCCCCCCC(=O)OC[C@H](CO)OC(C)=O,2.45%,
Cc1cccc([C@H]2[C@@H]3C=CC[C@@H](C)[C@@H]3C(=O)N2Cc2ccccc2)c1,-0.116% [at 39.9 µM],
O=c1oc2ccccc2cc1-c1csc(Nc2ccc(O)cc2)n1,-5.88%,
COC(=O)C1=C(C(=O)OC)[C@@H]2N(Cc3ccccc3)c3ccccc3[C@@]23C[C@@H](C(=O)OC)N(S(=O)(=O)c2ccc(C(F)(F)F)cc2)C3=N1,-5.51% [at 7.66 µM],
CCCCS(=O)(=O)N1C2=NC(C(=O)OC)=C(C(=O)OC)[C@@H]3N(Cc4ccccc4)c4ccccc4[C@]23C[C@H]1C(=O)OC,-7.24% [at 7.66 µM],
COC(=O)N/N=C/c1ccc(/C=N/NC(=O)OC)cc1,-2.49%,
c1c2c(cc3sc(N4CCCCC4)nc13)OCCO2,,12.6 µM (active)
N/C(=N\OC(=O)c1ccc([N+](=O)[O-])cc1)c1ccccn1,,8.91 µM (active)
CCc1cccc(OC2OC(CO)C(O)C(O)C2NC(C)=O)c1 (stereo not given),0.91%,
O=C(O)C1CCCN(CCC=C(c2ccccc2)c2ccccc2)C1 (stereo not given),-0.135%,
COc1ccc(C2CC(=O)Oc3ccc(C(C)(C)C)cc32)cc1 (stereo not given),1.23% [at 39.9 µM],
CC(C)C[C@H](NC(=O)[C@H](O)[C@H](N)Cc1ccccc1)C(=O)O,-2.08%,
C[C@H]1Cc2c(COc3ccccc3)nc3c(c2CO1)CN(C(=O)NCc1ccco1)CC3,-0.257% [at 7.66 µM],
COCCN1C=C2C(=O)C(C)(OC(=O)C3CCCC3)C(=O)C=C2C=C1c1ccsc1 (stereo not given),-8.74% [at 7.66 µM],
COCCn1c(C)cc(C2=NNC(=Nc3ccc(F)cc3)SC2)c1C,-22.3%,
COc1ccc(NC(=O)c2cccc(NC(=O)c3ccco3)c2)c(OC)c1,0.933%,

SMILES,"activity change, negative = inhibition",Potency
CCCCC/C=C\C/C=C\C/C=C\CCCCC(=O)NCC(=O)O,1.63%,
Cc1ccsc1C(=O)OCC(=O)c1cc2ccccc2o1,1.49%,
CCCCCCCC[C@@H](O)/C=C/C=C/C=C\[C@@H](O)CCCC(=O)O,-0.585%,
COCCN1C(=O)N[C@@H](CCc2ccccc2)[C@H](C(C)=O)[C@H]1C,-8.66% [at 7.66 µM],
CC(C)(Oc1ccc(C2CC2(Cl)Cl)cc1)C(=O)O (stereo not given),-4.29%,
COc1cccc([C@@H]2Oc3ccc(Br)cc3C(=O)[C@H]2OC(=O)NCCc2ccc(OC)c(OC)c2)c1,-1.05%,
Cc1ccnc(NC(=O)c2ccc(NC(=O)c3ccco3)cc2)c1,-2.89%,
C=CCC(C)(O)c1ccco1 (stereo not given),1.24%,
CCCCC/C=C\C[C@H](O)/C=C/C=C/C=C/[C@@H](O)CCCC(=O)O,inactive,
O=c1c2ccccc2nc2n1C1(CCCCC1)Cc1ccccc1-2,-4.12%,
COC(=O)C(C(=O)OC)[C@@H](NC=O)c1ccccc1,0.0948%,
Cc1nn2c3ccccc3nc2n(C)c1=O,-2.73%,
N#Cc1cccc(CS(=O)(=O)c2nnnn2-c2cc(C(F)(F)F)cc(C(F)(F)F)c2)c1,-0.728%,
Cc1ccc(-c2cccc([C@H]3[C@@H]4C=CC[C@@H](C)[C@@H]4C(=O)N3Cc3ccccc3)c2)cc1,2.21% [at 39.9 µM],
CCCCCCCCCCCCCCCCO,2.29% [at 39.9 µM],
COc1cccc(OC)c1C(=O)Nc1ccc(N2CCCCC2)cc1,-0.438%,
COc1ccc(C(=O)Nc2ccccc2C(=O)N/N=C/c2ccc(O)c(OC)c2)cc1,,1 µM (active)
O=C(Oc1ccccc1)c1ccc2nccnc2c1,5.55%,
CCCCC/C=C\C/C=C\CCCCCCCCCC(=O)O,1.05%,
CN(c1ccc2nc3ccccc3c(=O)n2n1)C1CCCCC1,,6.31 µM (active)
O=C(Oc1ccc(-c2nc(-c3ccccn3)no2)cc1)c1ccccc1,,4.47 µM (active)
CCN1C(=O)N[C@@H](c2ccccc2)[C@H](C(C)=O)[C@H]1C,-7.74% [at 7.66 µM],
